Whole data set: some 16,000 sequences, median “rpm ratio (pull-down/input)” near 0.5, cut for the highest 2% near 5.5. This excerpt belongs to a sample that is enriched for the highest values.

The target in the assay is T1, MBP-FoxP3dN (Mus musculus, UniProt Q99JB6 188-423).
T1 sequence: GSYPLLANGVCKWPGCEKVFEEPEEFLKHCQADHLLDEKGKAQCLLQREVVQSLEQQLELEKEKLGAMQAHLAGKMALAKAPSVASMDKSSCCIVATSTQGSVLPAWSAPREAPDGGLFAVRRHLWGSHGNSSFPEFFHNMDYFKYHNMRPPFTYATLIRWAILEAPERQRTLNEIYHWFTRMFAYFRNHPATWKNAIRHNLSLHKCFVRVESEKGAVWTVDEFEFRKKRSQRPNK
Description: PD-seq (MBP pull-down with sequencing); 20 mM Tris-HCl pH 7.5, 100 mM NaCl, 1.5 mM MgCl2, 0.4 uM protein, 0.1 uM dsDNA library, 30 min, room temperature, amylose pull-down; high values mean tight binding. Particulars: protein: recombinant; tags: His6-MBP; chain copies: 2; dsDNA, one strand shown. In short, it runs like this: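 Protein and DNA were mixed at 0.4 µM and 0.1 µM and held for 30 min at room temperature in Tris pH 7.5 buffer with NaCl and MgCl2; the protein was a His6-MBP-tagged, N-terminally truncated mouse FoxP3 or FoxP1 fragment from E. coli, and the DNA a Klenow-filled double-stranded degenerate library. Amylose resin captured the complexes, which were washed three times. Binding is read as reads-per-million enrichment of pull-down versus input after Illumina sequencing, with replicates pooled.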
For the sequence “GATGATTGTTCTCCCAGCTGATGAATTGTGTTCTTCGAGTAAACAAATTTTCCTAATCTTTCTGTTCAAGCGCCATCTAC”, the binding signal is 2.39 RPM ratio (pull-down/input).

On to “GATGATTGTTCTCCCAGCTGATGAATTAAGCCATTCGAGTAAACAAATTTTCCTAATCTTTCTGTTCAAGCGCCATCTAC”, for which the binding signal was 4.08 RPM ratio (pull-down/input).

In the case of “GATGATTGTTCTCCCAGCTGATGAATTTTCTTTATCGAGTAAACAAATTTTCCTAATCTTTCTGTTCAAGCGCCATCTAC”, the binding signal is 1.27 RPM ratio (pull-down/input).

In the case of “GATGATTGTTCTCCCAGCTGATGAATTAGGCCTCTCGAGTAAACAAATTTTCCTAATCTTTCTGTTCAAGCGCCATCTAC”, the binding signal was 5.5 RPM ratio (pull-down/input).

Turning to “GATGATTGTTCTCCCAGCTGATGAATTAAGCCTCTCGAGTAAACAAATTTTCCTAATCTTTCTGTTCAAGCGCCATCTAC”, the binding signal was 5.69 RPM ratio (pull-down/input).

As to “GATGATTGTTCTCCCAGCTGATGAATTGTAATTGTCGAGTAAACAAATTTTCCTAATCTTTCTGTTCAAGCGCCATCTAC”, the binding signal is 2.31 RPM ratio (pull-down/input).

Regarding “GATGATTGTTCTCCCAGCTGATGAATTATGCCTCTCGAGTAAACAAATTTTCCTAATCTTTCTGTTCAAGCGCCATCTAC”, the binding signal is 6.22 RPM ratio (pull-down/input).

As for “GATGATTGTTCTCCCAGCTGATGAATTACTGAATTCGAGTAAACAAATTTTCCTAATCTTTCTGTTCAAGCGCCATCTAC”, the binding signal was 0.586 RPM ratio (pull-down/input).

With “GATGATTGTTCTCCCAGCTGATGAATTGCCCTCCTCGAGTAAACAAATTTTCCTAATCTTTCTGTTCAAGCGCCATCTAC”, the binding signal was 0.471 RPM ratio (pull-down/input).

“GATGATTGTTCTCCCAGCTGATGAATTTAAGGTGTCGAGTAAACAAATTTTCCTAATCTTTCTGTTCAAGCGCCATCTAC”: the binding signal was 0.772 RPM ratio (pull-down/input).

In the case of “GATGATTGTTCTCCCAGCTGATGAATTGTGCCGATCGAGTAAACAAATTTTCCTAATCTTTCTGTTCAAGCGCCATCTAC”, the binding signal is 1.02 RPM ratio (pull-down/input).

As to “GATGATTGTTCTCCCAGCTGATGAATTACCACTGTCGAGTAAACAAATTTTCCTAATCTTTCTGTTCAAGCGCCATCTAC”, the binding signal is 0.41 RPM ratio (pull-down/input).

Take “GATGATTGTTCTCCCAGCTGATGAATTGGCATTTTCGAGTAAACAAATTTTCCTAATCTTTCTGTTCAAGCGCCATCTAC”: the binding signal was 3.38 RPM ratio (pull-down/input).

As to “GATGATTGTTCTCCCAGCTGATGAATTTCGGTGCTCGAGTAAACAAATTTTCCTAATCTTTCTGTTCAAGCGCCATCTAC”, the binding signal was 0.541 RPM ratio (pull-down/input).

As to “GATGATTGTTCTCCCAGCTGATGAATTCTCTCCATCGAGTAAACAAATTTTCCTAATCTTTCTGTTCAAGCGCCATCTAC”, the binding signal was 0.223 RPM ratio (pull-down/input).

Regarding “GATGATTGTTCTCCCAGCTGATGAATTATGCCACTCGAGTAAACAAATTTTCCTAATCTTTCTGTTCAAGCGCCATCTAC”, the binding signal is 6.25 RPM ratio (pull-down/input).

Regarding “GATGATTGTTCTCCCAGCTGATGAATTCCGGCATTCGAGTAAACAAATTTTCCTAATCTTTCTGTTCAAGCGCCATCTAC”, the binding signal was 4.43 RPM ratio (pull-down/input).

For “GATGATTGTTCTCCCAGCTGATGAATTACACAACTCGAGTAAACAAATTTTCCTAATCTTTCTGTTCAAGCGCCATCTAC”, the binding signal was 0.854 RPM ratio (pull-down/input).

On to “GATGATTGTTCTCCCAGCTGATGAATTTCAACTGTCGAGTAAACAAATTTTCCTAATCTTTCTGTTCAAGCGCCATCTAC”, for which the binding signal was 0.377 RPM ratio (pull-down/input).

As to “GATGATTGTTCTCCCAGCTGATGAATTCTTGACTTCGAGTAAACAAATTTTCCTAATCTTTCTGTTCAAGCGCCATCTAC”, the binding signal is 0.38 RPM ratio (pull-down/input).

“GATGATTGTTCTCCCAGCTGATGAATTTTTTGTTTCGAGTAAACAAATTTTCCTAATCTTTCTGTTCAAGCGCCATCTAC”: the binding signal is 0.423 RPM ratio (pull-down/input).

In the case of “GATGATTGTTCTCCCAGCTGATGAATTACTTCTATCGAGTAAACAAATTTTCCTAATCTTTCTGTTCAAGCGCCATCTAC”, the binding signal is 0.347 RPM ratio (pull-down/input).

Regarding “GATGATTGTTCTCCCAGCTGATGAATTGGGCATTTCGAGTAAACAAATTTTCCTAATCTTTCTGTTCAAGCGCCATCTAC”, the binding signal was 5.5 RPM ratio (pull-down/input).

In the case of “GATGATTGTTCTCCCAGCTGATGAATTTTGTGTGTCGAGTAAACAAATTTTCCTAATCTTTCTGTTCAAGCGCCATCTAC”, the binding signal was 5.59 RPM ratio (pull-down/input).

Regarding “GATGATTGTTCTCCCAGCTGATGAATTATTAGGTTCGAGTAAACAAATTTTCCTAATCTTTCTGTTCAAGCGCCATCTAC”, the binding signal was 0.47 RPM ratio (pull-down/input).

In the case of “GATGATTGTTCTCCCAGCTGATGAATTGCCTGCGTCGAGTAAACAAATTTTCCTAATCTTTCTGTTCAAGCGCCATCTAC”, the binding signal is 0.937 RPM ratio (pull-down/input).

“GATGATTGTTCTCCCAGCTGATGAATTGTAGCGGTCGAGTAAACAAATTTTCCTAATCTTTCTGTTCAAGCGCCATCTAC”: the binding signal was 0.618 RPM ratio (pull-down/input).

Regarding “GATGATTGTTCTCCCAGCTGATGAATTTGATGACTCGAGTAAACAAATTTTCCTAATCTTTCTGTTCAAGCGCCATCTAC”, the binding signal is 3.97 RPM ratio (pull-down/input).

For the sequence “GATGATTGTTCTCCCAGCTGATGAATTTGCGTCGTCGAGTAAACAAATTTTCCTAATCTTTCTGTTCAAGCGCCATCTAC”, the binding signal was 2.28 RPM ratio (pull-down/input).

As for “GATGATTGTTCTCCCAGCTGATGAATTTCACGCATCGAGTAAACAAATTTTCCTAATCTTTCTGTTCAAGCGCCATCTAC”, the binding signal is 1.01 RPM ratio (pull-down/input).

In the case of “GATGATTGTTCTCCCAGCTGATGAATTACTTTCTTCGAGTAAACAAATTTTCCTAATCTTTCTGTTCAAGCGCCATCTAC”, the binding signal is 0.388 RPM ratio (pull-down/input).

Take “GATGATTGTTCTCCCAGCTGATGAATTAGGCAGCTCGAGTAAACAAATTTTCCTAATCTTTCTGTTCAAGCGCCATCTAC”: the binding signal is 1.13 RPM ratio (pull-down/input).

These data come from article PMC12820563, “FoxP3 forms a head-to-head dimer in vivo and stabilizes its multimerization on adjacent microsatellites”.
